D1 potentiator: human D1 dopamine receptor positive modulation; 0.036% of 360,000 active; HEK293 TREx D1 cells, calcium flux, dopamine EC20 potentiation; potentiation, % at 10 µM; in the data active means potentiation above about 30%; further: 0% is about no effect
Target sequence (P21728 whole entry, looked up): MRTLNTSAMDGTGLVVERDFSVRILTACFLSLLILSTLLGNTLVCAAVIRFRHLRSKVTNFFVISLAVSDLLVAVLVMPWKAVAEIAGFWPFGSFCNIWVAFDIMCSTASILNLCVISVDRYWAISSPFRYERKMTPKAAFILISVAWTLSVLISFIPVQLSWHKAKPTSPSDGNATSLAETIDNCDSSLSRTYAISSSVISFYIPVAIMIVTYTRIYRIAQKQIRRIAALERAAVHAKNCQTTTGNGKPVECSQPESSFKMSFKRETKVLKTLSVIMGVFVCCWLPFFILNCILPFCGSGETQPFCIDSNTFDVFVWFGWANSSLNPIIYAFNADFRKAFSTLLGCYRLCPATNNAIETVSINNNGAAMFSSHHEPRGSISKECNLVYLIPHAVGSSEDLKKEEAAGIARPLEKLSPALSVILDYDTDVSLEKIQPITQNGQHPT
D1 antagonist: antagonists of human D1 dopamine receptor | HEK293 TREx D1 cells, calcium flux, dopamine EC80; active compounds read low | P21728 | activity change, negative = inhibition, % at 10 µM | 3.2% of 360,000 active; in the data active means activity change below about -30%; further: on the % scale 0 is the no-effect control and ±100 the full control effect
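Compound effects on dopamine-evoked calcium signalling were measured in tetracycline-induced HEK293 Trex D1 cells. Dopamine at EC80 followed a 180 s compound pre-read, and fluorescence was tracked kinetically for 180 s more.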
DRD3 agonist: D3 dopamine receptor (human) agonism; P35462; D3R DiscoveRx beta-arrestin cells, luminescence, 90 min; max activation, %; 0.58% of 410,000 active; AID 652048; in the data active means max activation above about 30%; further: 0% is about no effect
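Agonist-mode cell screen: cells plated at 1500/well and incubated overnight at 37 °C, then exposed to library compounds for 90 min at 37 °C. Detection reagent was added for 30–60 min at room temperature, and luminescence was read.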
D1 agonist: agonists of human D1 dopamine receptor; activation, % at 2 µM; P21728; HEK293 T-REx D1 cells, calcium flux, agonist mode; 1% of 360,000 active; in the data active means activation above about 30%; further: 0% is about no effect
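Agonism was scored from calcium flux recorded over 180 s (1 read/s) after pintool compound addition, following a 10-cycle baseline. Cells were inducible force-coupled HEK293 TREx D1, plated overnight at 30 C and loaded with no-wash calcium dye.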
D3 antag: blocks the human D3 dopamine receptor; P35462; 2.5% of 360,000 active; D3R cells, DiscoveRx beta-arrestin luminescence, antagonist mode; active compounds read low; AID 652054; max response, negative = inhibition, %; in the data active means max response below about -50%; inconclusive means no clear call, values can overlap the other calls; further: on the % scale 0 is the no-effect control and ±100 the full control effect
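Cells expressing the human receptor were seeded at 1500 cells/well, incubated overnight at 37 degrees C in 5% CO2, then exposed to library compounds with dopamine controls for 90 minutes at 37 degrees C before luminescent detection.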
* = called active by the depositor; u = inconclusive; x = not tested or not shown; + = active, no number; ! = a repeat was not active. Shown are actives, neighbours in structure and some others; about 6.1% of the full set was active somewhere.

SMILES	D1 potentiator	D1 antagonist	DRD3 agonist	D1 agonist	D3 antag
C#CCOCCOCCOCCNc1nc(N2CCN(C(=O)CCCCCCCCCCNC(=O)[C@H]([C@@H](C)CC)n3cc(CCCCN=C(N)N)nn3)CC2)nc(N2CCN(C(=O)CCCCCCCCCCNC(=O)[C@H](CCCN=C(N)N)n3cc(C[C@@H](C)CC)nn3)CC2)n1	-10	18	x	2	x
CCc1cccc(CC)c1NC(=S)Nc1cccc(Cl)c1Cl	-1	1	-8	1	12
Cc1ccccc1NS(=O)(=O)c1ccc2[nH]cc(C(=O)NC3CCCCC3)c(=O)c2c1	-8	-43*	4	3	x
N#CC(C#N)=C1C=CC=CN1/C(=C\c1ccccc1Cl)C(=O)c1ccccc1	-13	-50*	-13	3	-104*
O=C(O)c1ccc(Sc2nnnn2-c2ccccc2)c([N+](=O)[O-])c1	1	4	1	1	-64*
O=C(COC(=O)c1n[nH]c2ccccc12)Nc1cccc(S(=O)(=O)N2CCOCC2)c1	-9	-31*	5	4	9
CC(=O)C[C@H]1c2ccccc2S(=O)(=O)N1C1CCCC1	x	x	-27	x	-168*
Cc1ccc(CN(Cc2ccco2)C(=O)c2oc3c(C)c(C)ccc3c2C)cc1	1	-4	6	18	x
COC(=O)Cc1cc(=O)[nH]c(/N=C(\N)Nc2ccc(C)cc2C)n1	-9	-32*	1	5	8
Cc1cc2c(cc1[N+](=O)[O-])NC(CNC(C)C)CC2 (centres undefined)	-8	17	-7	3	-83*
CN(C)C(CNC(=O)Cc1cccc(C(F)(F)F)c1)c1ccco1 (centres undefined)	-2	-48*	-8	5	16
CCCCNc1c2c3c(cccc3n(C)c1=O)C(=O)c1ccccc1-2	-7	-47*	-5	326*	12
COc1ccc(CNc2nc3c(-c4ccc(C)cc4)nnn3c3ccccc23)cc1	1	-34*	3	4	x
COc1ccc(S(=O)(=O)N2CCCCCC2)cc1C(=O)N(C)Cc1ccc(Cl)cc1Cl	1	11	-11	2	-16
Cc1ccc([N+](=O)[O-])cc1NC(=O)CCCOc1ccccc1	-4	-14	-1	3	-64*
COC(=O)CCn1c(C)cc(C(=O)COc2ccccc2C(N)=O)c1C	-8	-56*	9	19	15
COc1cccc(-c2c(C(=O)N/N=C/c3ccsc3)nnn2-c2nonc2N)c1	15	29	-5	163*	-15
C/C(=C(\CCO)SS/C(CCO)=C(\C)N(C=O)Cc1cnc(C)nc1N)N(C=O)Cc1cnc(C)nc1N	x	x	9	x	x
CCOc1ccc(C(=O)NCCSc2c(C)[nH]c3ccccc23)cc1OCC	-1	-29	-6	10	x
N#Cc1nc(Nc2cccc3ccccc23)nc(NC2CCCC2)n1	-7	-35*	x	8	x
O=C(CNC(=O)c1ccccc1)OC(CCc1ccccc1)C(=O)Nc1cc(C(F)(F)F)ccc1Cl (centres undefined)	-6	-37*	x	8	x
Clc1cccc(-c2nnc(CN3CCN(c4ccccn4)CC3)o2)c1	-1	4	95*	0	x
O=C(Cc1ccccc1Cl)Nc1cc(S(=O)(=O)N2CCOCC2)ccc1N1CCOCC1	14	18	0	2	2
CC(=O)c1ccc(NC(=S)N2CCC(Cc3ccccc3)CC2)cc1	-10	-35*	-9	10	-7
COc1cc(-c2noc(-c3nnn(-c4ccc(Cl)cc4)c3C)n2)cc(OC)c1OC	0	-33*	5	2	x
SMILES	D1 potentiator	D1 antagonist	DRD3 agonist	D1 agonist	D3 antag
CCCNS(=O)(=O)c1ccc(OCC(=O)Nc2ccc3c(c2)OCO3)cc1	0	2	-2	0	-27
COc1ccc(CCNC(=O)CSCc2nc(-c3cccc(C)c3)oc2C)cc1OC	-3	-2	2	5	x
CCc1nc(NCc2ccc3c(c2)OCO3)c2oc3ccccc3c2n1	-6	-14	-5	3	-66*
COc1ccc(CNC(=O)CCc2cn(Cc3cc(C)ccc3C)c3ccccc23)cc1OC	-5	-12	-13	3	x
CCCCc1cc(=O)oc2cc(OCC(=O)NC3CCN(Cc4ccccc4)CC3)ccc12	-3	13	-15	6	-54*
COc1ccc(CCNc2ncnc3c2oc2ccccc23)cc1OC	-15	-69*	22	13	12
COc1cc(/C=C/C(=O)OCC(=O)NC(=O)NC23CC4CC(CC(C4)C2)C3)ccc1OCC#N	4	-8	-7	3	-53*
O=C(NCc1ccccc1Cl)c1ccc(CS(=O)(=O)c2ccc(Br)cc2)o1	-3	3	-20	46*	x
O=C(NCCc1c[nH]c2ccccc12)Nc1ccccc1C(F)(F)F	-3	-4	2	5	x
Cc1cc(C)cc(C(=O)N2CCN(c3ccccn3)CC2)c1	1	5	12	1	6
CCC1CCCCN1CCCNC(=O)CN1C(=O)COc2ccc(S(=O)(=O)N3CCOCC3)cc21 (centres undefined)	1	-38*	-7	0	-13
CC(=O)c1ccc(NC(=O)c2nc(-c3ccccc3)n(-c3ccc(Cl)cc3)n2)cc1	-1	1	4	3	x
COc1ccc(CNC(=O)COc2ccc(S(=O)(=O)N3CCCCC3)cc2)cc1	-2	-6	7	6	-9
CCOC(=O)Cc1csc(NC(=O)NC2(C(F)(F)F)Oc3ccc(Cl)cc3O2)n1 (centres undefined)	0	-6	4	6	5
CC(C)(C)N(NC(=O)Nc1ccc(Cl)c(Cl)c1)C(=O)c1ccccc1	-1	-27	1	33*	3
C#CCOCCOCCOCCNc1nc(N2CCN(C(=O)CCCCCCCCCCNC(=O)[C@H](CCCCN)n3cc(CCCC(=O)O)nn3)CC2)nc(N2CCN(C(=O)CCCCCCCCCCNC(=O)[C@@H]([C@H](C)O)n3cc(C)nn3)CC2)n1	6	6	-5	44*	9
CCCCNC(=O)C1C(c2ccc(C(F)(F)F)cc2)=Nc2ccccc2N1C(=O)C1CCN(C(C)=O)CC1 (centres undefined)	x	x	-3	x	-18
CCN(CC)CCNC(=O)c1sc2nc3n(c(=O)c2c1C)CCCCC3	-2	2	1	0	x
O=C(Cn1c(=O)oc2cc(S(=O)(=O)N3CCCC3)ccc21)N1CCN(c2ccccc2)CC1	-7	2	-8	3	-58*
CN(c1ccc(C(=O)NCCCn2ccnc2)cc1)S(C)(=O)=O	6	2	-1	2	-13
CC(C)Oc1ccc(OCCCN2CCCCCC2)cc1	-8	14	-7	-2	-84*
N#Cc1nc(NC2CCCC2)c2ncn(-c3cc(F)cc(F)c3)c2n1	-2	5	x	0	x
COc1ccc(C(=O)CN2C(=O)N(c3cc(C)cc(C)c3)S(=O)(=O)c3ccccc32)cc1	-2	21	-11	4	x
Cc1ccc(NC(=O)CCSc2nc(-c3ccco3)cc(C(F)(F)F)n2)cc1F	-7	1	26	14	x
CN(C)CCCOc1ccc(C(C)(C)c2ccccc2)cc1	-6	8	-8	20	-68*
O=[N+]([O-])c1ccc(O)c(/C=N/n2c(CO)nc3ccccc32)c1	0	10	-17	2	-54*
COc1ccc(S(=O)(=O)N2CCCCC2)cc1NC(=O)CNc1ccccc1C(C)=O	-6	7	9	1	3
CC1(C)O[C@H]2[C@@H](O1)[C@@H](C(=O)Nc1ccccc1O)O[C@@H]1OC(C)(C)O[C@@H]12	0	24	-6	2	x
CN(C)C=Nc1nonc1-c1ccccc1	-2	5	6	2	6
O=C(O)C1CCN(c2nc(-c3ccccc3)c3cc(Br)ccc3n2)CC1	-7	1	12	21	5

Screens: PubChem BioAssay, National Center for Advancing Translational Sciences (NCATS)
